Some compounds were tested as several samples or in several runs, with calls that do not always agree. Activity calls are given as the source filed them. The calls were made as follows: active = hit-call score of the fitted dose curve at least 0.9, where 1 is the maximum; inactive = score below 0.9.

Read-out in the assay: catalase (CAT), CAT (gene 847)
The experiment in a line: LTEA_HepaRG_CAT: Life Technologies and Expression Analysis (LTEA) Assay for catalase (CAT) using HepaRG (AID 2283452).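 As to AC50: TaqMan qRT-PCR signal normalized to ACTB GAPDH and POLR2A housekeeping genes.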 The conditions noted are these: mRNA level, 48 h; actives raise or lower the signal. As to the method:
LTEA_HepaRG is a cell based, multiplexed-readout assay that uses HepaRG, a human liver cell line, with measurements taken at 48 hours after chemical dosing on a 96-well plate.LTEA_HepaRG_CAT is one of 102 assay component(s) measured in the LTEA HepaRG cell culture assay. It is a marker of Oxidative Stress.Data from the assay component LTEA_HepaRG_CAT was analyzed into 1 endpoint. This assay endpoint, LTEA_HepaRG_CAT, was analyzed with bidirectional fitting relative to DMSO as the negative control and baseline of activity. Using a type of inducible reporter, measures of mRNA induction for gain or loss-of-signal activity can be used to understand regulation of transcription factor activity. To generalize the intended target to other relatable targets, this assay endpoint is annotated to the catalase intended target family, where the subfamily is oxidative stress.
A total of 1060 chemcials from the ToxCast library were tested in eight-point concentration-response experiments. Cell culture and cytotoxicity assays were conducted at Thermo Fisher Scientific's Custom Services facility (Madison, WI). A single lot of human HepaRG cells (Thermo Fisher Scientific, Frederick, MD) was used for the cell culture experiments. 96-well format collagen type I coated plates of human HepaRG cells were prepared using established methods. Briefly, cryopreserved HepaRG cells were thawed, plated at a density of approximately 100,000 cells/well in HepaRG Thaw, Plate, and General Purpose media (HPRG770, Thermo Fisher Scientific), and incubated for 48 hours. 0.5% DMSO was selected as vehicle control to balance the requisite need of DMSO in HepaRG cultures to maintain differentiation (for example, baseline metabolism, proportions of hepatocytes vs. cholangiocytes), while enabling further hepatic receptor pathway activation (for example, PXR and CAR) in response to chemical exposure. 48 hours after plating, the culture medium was replaced with HepaRG Serum-Free Incudtion Media. Cells were exposed to each test chemical in duplicate and maintained in CO2 incubators for another 48 hours. Chemical plates were thawed to room temperature and 200x concentrations of treatment groups were prepared. 8-point conentration-reponse curves were made with the highest exposure at 100 uM, followed by half-log dilutions, all in 0.5% DMSO. Each test plate contained variouse controls, induction positive controls (1mM phenobarbital), cytotoxicity positive controls ([…] aflatoxin B1), vehicle controls (0.5% DMSO), and total lysis controls (0.5% DMSO). Cell morphology images were taken using an Essen IncuCyte FLR automated microscope, with six 96-well plates imaged in about 24 minutes. Images were captured and exported and JPEG files. Spent culture media was transfered to black-well plates for the LDH assay, and remaining media was sorted at -80 C for later use. Cells were treated with RLT buffer and frozen until shipped for gene expression analysis. Total RNA was isolated from the cell suspension in 75 uL of Buffer RLT (Qiagen, Germantown, MD 20874) by Quintiles/Expression Analysis (Durham, NC) using a custom isolation procedure. Total RNA from each plate well was transferred to a preamplification plate. Fluidigm's 96.96 Dynamic ArrayTM (Fluidigm, Amsterdam, the Netherlands) technology was used for gene expression analyses by quantitative reverse transcription polymerase chain reaction (qRT-PCR, performed by Quintiles/Expression Analysis, Durham, NC)89. Standard TaqManTM Assays (Applied Biosystems/ThermoFisher Scientific, Foster City, CA) were used to assess the expression of 93 genes selected based on their selectivity and sensitivity to important hepatic receptors known to be modulated by environmental chemicals; importance in human hepatocyte functionality; and hepatotoxicity. […]
In general, AC50 refers to the midpoint of the concentration-response curve, whichever way the signal moves. As to `CC[C@H](C)[C@H]1O[C@]2(C=C[C@@H]1C)C[C@@H]1C[C@@H](C/C=C(\C)[C@@H](O[C@H]3C[C@H](OC)[C@@H](O[C@H]4C[C@H](OC)[C@@H](O)[C@H](C)O4)[C@H](C)O3)[C@@H](C)/C=C/C=C3\CO[C@@H]4[C@H](O)C(C)=C[C@@H](C(=O)O1)[C@]34O)O2` (tested in a mixture with another compound), the AC50 is 10.5 µM (active).

Consider `CNC(=O)CSP(=S)(OC)OC`, for which the result was inactive.

Take `N#Cc1c(Cl)c(Cl)c(Cl)c(C#N)c1Cl`: the AC50 is 65.7 µM (active).

In the case of `Oc1cc(Cl)ccc1Oc1ccc(Cl)cc1Cl`, the AC50 is 90.2 µM (active) and the call was inactive.

In the case of `CN1CSC(=S)N(C)C1`, the molecule was classed as inactive.

Consider `CC(C)(C)C(O)/C(=C\c1ccc(Cl)cc1Cl)n1cncn1` (stereo not given), for which the AC50 was 27.3 µM (active).

Turning to `COP(=O)(OC)OC=C(Cl)Cl`, the outcome was inactive.

Take `O=C(NC(=O)c1c(F)cccc1F)Nc1ccc(OC(F)(F)C(F)OC(F)(F)F)c(Cl)c1` (stereo not given): the call was inactive.

Take `O=C(O)CCCOc1ccc(Cl)cc1Cl`: the outcome was inactive.

Consider `O=S(=O)(O)C(F)(F)C(F)(F)C(F)(F)C(F)(F)C(F)(F)C(F)(F)C(F)(F)C(F)(F)F`, for which the molecule was classed as inactive and the AC50 was 84 µM (active).

As to `CC1(c2ccc(Oc3ccccc3)cc2)OC(=O)N(Nc2ccccc2)C1=O` (stereo not given), the AC50 is 12.7 µM (active).

As to `CCOCN(C(=O)CCl)c1c(C)cccc1CC`, the AC50 was 80 µM (active).

As to `Cc1[nH]c(=O)n(C(C)(C)C)c(=O)c1Cl`, the molecule was classed as inactive.

As for `Clc1ccccc1-c1nnc(-c2ccccc2Cl)nn1`, the molecule was classed as inactive.

For the molecule `C#CCN1C(=O)COc2cc(F)c(N3C(=O)C4=C(CCCC4)C3=O)cc21`, the molecule was called inactive.

In the case of `O=C1c2ccccc2C(=O)N1SC(Cl)(Cl)Cl`, the molecule was classed as inactive.

As for `CNC(=O)Oc1cccc(N=CN(C)C)c1`, the result was inactive.

On to `O=C(O)COc1ccc(Cl)cc1Cl`, for which the outcome was inactive.

With `CCC(C)(NC(=O)c1cc(Cl)c(C)c(Cl)c1)C(=O)CCl` (stereo not given), the AC50 is 71 µM (active).

For the molecule `COP(=S)(OC)Oc1ccc([N+](=O)[O-])cc1`, the result was inactive.

For the molecule `CC(C)OC(=O)Nc1cccc(Cl)c1`, the molecule was classed as inactive.

Regarding `CCC(C)(C)C(=O)OC1=C(c2ccc(Cl)cc2Cl)C(=O)OC12CCCCC2`, the molecule was called inactive.

With `N#CN`, the molecule was called inactive.

Turning to `CNC(=O)Oc1ccccc1OC(C)C`, the molecule was called inactive.

On to `CCOC1Oc2ccc(OS(C)(=O)=O)cc2C1(C)C` (stereo not given), for which the AC50 was 74.1 µM (active).

`CC1(C)C(C=C(Cl)Cl)C1C(=O)OC(C#N)c1ccc(F)c(Oc2ccccc2)c1` (stereo not given): the molecule was classed as inactive.

Take `O=C(O)C(F)(F)C(F)(F)C(F)(F)C(F)(F)C(F)(F)C(F)(F)C(F)(F)F`: the AC50 is 23.3 µM (active) and the molecule was classed as inactive.

As to `CNC(=O)/C=C(\C)OP(=O)(OC)OC`, the molecule was classed as inactive.

For `COc1nn(CSP(=S)(OC)OC)c(=O)s1`, the outcome was inactive.

On to `COP(=S)(OC)Oc1ccc(SC)c(C)c1`, for which the molecule was classed as inactive.

As to `CC(C)(C)C(O)C(Oc1ccc(Cl)cc1)n1cncn1` (stereo not given), the molecule was classed as inactive.

For `O=[N+]([O-])/N=C1\NCCN1Cc1ccc(Cl)nc1`, the AC50 is 39.8 µM (active).

In the case of `CCCN(CCC)c1c([N+](=O)[O-])cc(C(F)(F)F)cc1[N+](=O)[O-]`, the molecule was called inactive.

Take `CCCN(CCOc1c(Cl)cc(Cl)cc1Cl)C(=O)n1ccnc1`: the AC50 was 32.1 µM (active).

For `CCC(C)Nc1c([N+](=O)[O-])cc(C(C)(C)C)cc1[N+](=O)[O-]` (stereo not given), the outcome was inactive.

`CCc1ccc(C(=O)NN(C(=O)c2cc(C)cc(C)c2)C(C)(C)C)cc1`: the molecule was called inactive.

For the molecule `O=C(Nc1ccccc1)Nc1cnns1`, the half-maximal activity concentration (AC50) is 50 µM (active).

These data come from PubChem BioAssay (EPA / NIEHS).
